Measurements: PubChem BioAssay (NCI)
This is part of a sample that, as a whole, favours compounds with a hit. Of some 83,000 tested, about 20% had one in any assay.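 Single-dose data. Exposure time 48 hours. Values below 10 considered active.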 Activity calls are given as the source filed them.

Columns and labels:
Assay in all cases: NCI-60 one-dose screen, 48 h (100 = growth as untreated, 0 = no growth, -100 = all killed)
Settings in all cases: 10 µM unless noted
[1] = test system: SR leukemia
[2] = test system: RPMI-8226 leukemia
[3] = test system: OVCAR-5 ovarian
[4] = test system: OVCAR-4 ovarian
[5] = test system: SK-OV-3 ovarian
[6] = test system: IGROV1 ovarian
[7] = test system: OVCAR-3 ovarian
[8] = test system: HS 578T breast
[9] = test system: NCI/ADR-RES ovarian
[10] = test system: OVCAR-8 ovarian

Measured: growth

C=C1C(=O)O[C@H]2[C@H]1CC/C(COC(=O)c1cc3cc(Cl)ccc3[nH]1)=C\CC[C@@]1(C)O[C@@H]21
active: [1] -25.6% | [2] -29.9% | [3] -69.9% | [4] -81.9% | [6] -82.7% | [7] -91.3% | [8] -22% | [9] -35.3%
inactive: [5] 27.6%

O=C(NNC(=O)c1nc2cc(F)ccc2n2cccc12)c1cnccn1
inactive: [1] 21.4% | [2] 41.3% | [4] 28.4% | [5] 42.1% | [6] 35.6% | [7] 30% | [8] 67.8% | [9] 20.8%

COc1cccc(/C=C/C(=O)c2cccc(Nc3nc(Nc4ccccc4)nc(Nc4ccccc4)n3)c2)c1
inactive: [1] 42.4% | [3] 89% | [4] 84.1% | [5] 101% | [6] 77.5% | [7] 76.6% | [8] 81.5% | [9] 83.4%
active: [2] -55.2%

CNC1=CC(=O)c2c(C(=O)OC)c(C)[n+]([O-])c(C)c2C1=O
active: [7] 7.04%
inactive: [1] 95.5% | [2] 76.1% | [3] 96.1% | [4] 26% | [5] 120% | [6] 70.2% | [8] 94.1% | [9] 70.6%

Cc1ccc2c(=O)cc(C(=O)Nc3sc4c(c3C(=O)NCc3cccnc3)CCCC4)oc2c1C
inactive: [1] 89.8% | [2] 102% | [3] 105% | [4] 105% | [5] 100% | [6] 100% | [7] 106% | [8] 91.7% | [9] 98.9%

Cc1nnc(-c2ccc3c(c2)nc(/C=C/c2ccccc2)n3C2CCCCC2)o1
inactive: [2] 44.3% | [10] 80.2% | [3] 125% | [4] 82.3% | [5] 64.8% | [6] 77.1% | [7] 75.4% | [8] 90.3%

CCOC(=O)c1c(C)nc2ccccc2c1/C=C/c1cccs1
inactive: [2] 50.7% | [10] 74.8% | [3] 87.8% | [4] 40.4% | [5] 75.9% | [6] 72.1% | [7] 82.7% | [8] 98.9% | [9] 43.5%

CC1(C)CC(=O)c2c(nn(-c3ccc(Br)cc3)c2-c2cn(-c3ccccc3)nc2-c2cccnc2)C1
inactive: [2] 72.5% | [3] 106% | [4] 84.5% | [5] 82.5% | [6] 93.9% | [7] 99.7% | [8] 98.1% | [9] 94%
